This note sets out measurements from PubChem BioAssay AID588350 (The Scripps Research Institute Molecular Screening Center, 2011).

The whole screen tested about 1,900 compounds, of which about 1,200 (63%) were called active. The set was probably picked from earlier hits. These entries were drawn from the full list. Unmarked numbers belong to inactive results.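 How the source made its calls: active means mean activation above the mean of solvent-only control wells plus 3 SD (cut at about 22% in these data); inactive means the rest.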

A short description of this experiment: GAA30 FXN promoter activators, confirmation, counter-screen for GAA850 frataxin promoter activator project, cell-based, luminescence, HEK293, lucGAA30, triplicate (AID 588350).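 Further: counterscreen of GAA850 promoter hits where activity marks nonselective or luminescence artifacts.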 The settings on record: HEK293 lucGAA30 FXN promoter luciferase, 24 h; at 6 µM; hits give high values; DMSO = 0%, 5 µM ipriflavone = 100%. (In general: A counterscreen serves to expose hits that act by an unwanted route or on another target.)
Regarding `Cc1cc(C(=O)N/N=C\C(Br)=C\c2ccccc2)c(C)o1`, the activation was 58.9% (active).

`COc1ccc(-n2cc(-c3ccccc3)c3c(=S)nc[nH]c32)cc1`: the activation is 15.8%.

As for `CCC1(CC)Cc2ccccc2-c2nc(CCl)[nH]c(=O)c21`, the activation is -4.18%.

For the compound `N#Cc1c(N)nc2c3c(sc(=N)c2c1N)NC(=O)CC3c1ccccc1Cl` (stereo not drawn), the activation was 25.4% (active).

As to `Cc1ccc(C(=O)NNc2ncnc3ccccc23)cc1`, the activation is 79.1% (active).

As for `Cc1noc(C)c1-c1ccc2ncnc(NC(C)c3ccco3)c2c1` (stereo not drawn), the activation was 40.9% (active).

As to `CSc1nc(N)c(C#N)c(-c2ccccc2Cl)c1C#N`, the activation is 25.8% (active).

Take `COc1ccc(-c2csc(Cc3nc(O)cs3)n2)cc1`: the activation is -53.3%.

`CCCCc1ccc(NC(=S)N2CCCC(CO)C2)cc1` (stereo not drawn): the activation was 102% (active).

With `O=c1oc2ccccc2cc1-c1csc(Nc2ccc(O)cc2)n1`, the activation is 148% (active).

On to `CCc1ccc(N(C(=O)c2csnn2)C(C(=O)NC2CCCCC2)c2ccncc2)cc1` (stereo not drawn), for which the activation is 26.5% (active).

Consider `Cn1c(CCN2CCCCCC2)nc2cc(NC(=O)Nc3ccccc3)ccc21`, for which the activation is 122% (active).

As to `CCCCn1c(SCC(=O)NCCc2ccc(OC)c(OC)c2)nc2c1c(=O)n(C)c(=O)n2C`, the activation was 26.9% (active).

In the case of `Cc1ccccc1Nc1c([N+](=O)[O-])ccc2nonc12`, the activation was 29.2% (active).

On to `CNc1nc(Nc2ccc(C)c(Cl)c2)nc(N)c1[N+](=O)[O-]`, for which the activation was 159% (active).

On to `Fc1ccc2nc(N3CCCCC3)sc2c1`, for which the activation was 95.9% (active).

With `CN(C)C(=S)N=c1ssc(=S)n1Cc1ccco1`, the activation was 12.5%.

On to `O=C(NC1CCCC1)c1cc(-c2ccccc2)on1`, for which the activation is 161% (active).

As to `CN(C)CCNC(=O)c1ccc(Cl)c2cc3ccccc3nc12`, the activation is -3.95%.

For `O=C(CSc1cccc2cccnc12)N/N=C/c1cccnc1`, the activation is -15.3%.

Take `Cc1cc(=O)oc(C)c1C(=O)NCc1ccc(F)cc1`: the activation was 14.5%.

Consider `COc1ccc(-c2csc(Nc3ccc(O)cc3)n2)cc1`, for which the activation is 107% (active).

As to `O=C(COc1ccc(Cl)cc1Cl)NCCCNC(=O)c1cnccn1`, the activation was 11.8%.

Turning to `CN1C(=O)/C(=C\c2cc(Br)cs2)c2ccccc21`, the activation is 102% (active).

As to `CC[C@@]12C(=O)N(c3ccccc3)C(=O)N1[C@H](c1ccc(Br)cc1)[C@@H]1C(=O)N(C(C)(C)C)C(=O)[C@@H]12`, the activation was 21.7%.

Regarding `CC1CCc2sc3nc(N4CCN(CCO)CC4)n4ncnc4c3c2C1` (stereo not drawn), the activation is 61.1% (active).

Take `CCCCCOc1ccc(CSC2=NCCN2)cc1[N+](=O)[O-]`: the activation was 79.1% (active).

With `CC[C@]1(C(=O)OC)[C@H]2C(=O)N(Cc3ccccc3)C(=O)[C@H]2[C@H]2CN=C(SCc3ccccc3)N21`, the activation was 15.5%.

As for `Cc1c(-c2ccccc2)nc(N)c(C#N)c1-c1cccs1`, the activation is 23.3% (active).

As to `CCCNC(=O)c1c(Cl)cnn1-c1ccc(C)cc1`, the activation was 108% (active).

Consider `COc1ccc2[nH]c(=O)c(CN(Cc3nnnn3CCc3ccccc3)CC3CCCO3)cc2c1` (stereo not drawn), for which the activation was -9.61%.

`O=C1[C@H]2[C@@H](c3ccc(Cl)cc3)N3C(=O)N(c4cccc(F)c4)C(=O)[C@@]3(Cc3ccccc3)[C@H]2C(=O)N1C1CCCCC1`: the activation was 16.9%.

In the case of `CN(C)[C@@H]1C(=O)C(C(N)=O)=C(O)[C@@]2(O)C(=O)C3=C(O)c4c(O)ccc(Cl)c4[C@@H](O)[C@H]3C[C@@H]12`, the activation was 25.7% (active).

In the case of `COc1ccc(/C=C/C(=O)Nc2ccc(C34CC5CC(CC(O)(C5)C3)C4)cc2)cc1OC`, the activation is 64.1% (active).

With `CC[C@]1(C(=O)OC)[C@H]2C(=O)N(Cc3ccccc3)C(=O)[C@H]2[C@H]2CN=C(SCc3ccc(C#N)cc3)N21`, the activation is 23.6% (active).

Regarding `Cc1cc(C)nc(S/C=C/C(=O)c2ccccc2)n1`, the activation is -58.6%.

With `Cc1ccc2cc(/C=N/Nc3ccc(C(=O)O)cc3)c(Cl)nc2c1`, the activation was 109% (active).

With `COc1ccc(N(CCC#N)S(=O)(=O)c2ccc(Cl)cc2)cc1`, the activation is 11.8%.

Regarding `COc1cccc(Nc2nc(N)c([N+](=O)[O-])c(NCc3ccco3)n2)c1`, the activation was 42% (active).

On to `CN(C)S(=O)(=O)c1ccc2oc(SCC(=O)Nc3ccccc3F)nc2c1`, for which the activation is 127% (active).

Turning to `Cc1nnc(Sc2nc3c(c(=O)[nH]c(=O)n3C)n2Cc2ccccc2)s1`, the activation is 12.3%.

In the case of `C=C1c2c(Cl)ccc(O)c2C(O)=C2C(=O)[C@]3(O)C(O)=C(C(N)=O)C(=O)[C@@H](N(C)C)[C@@H]3[C@@H](O)C12` (stereo partly drawn), the activation is 18.7%.

On to `Cc1nc(-c2ccc(F)cc2)c(CC(=O)Nc2cc(S(=O)(=O)N3CCCCC3)ccc2C)s1`, for which the activation is 16.7%.

On to `O=C(NCCCn1ccnc1)c1cc(-c2ccccc2)on1`, for which the activation is 204% (active).

As for `CC(C)(C)N1C(=O)[C@H]2[C@@H](c3ccc(Br)cc3)N3C(=O)N(c4cccc(Cl)c4)C(=O)[C@@]3(C)[C@H]2C1=O`, the activation was 20.4%.

With `Fc1ccccc1/C=N/Nc1cc(N2CCCCC2)ncn1`, the activation is 118% (active).

On to `Cc1ccc(-n2c(C)cc(/C=C(\C#N)C(=O)NCC3CCCO3)c2C)cc1` (stereo not drawn), for which the activation is 110% (active).

For `COc1ccc(-c2nnc(SCC(=O)c3cccs3)o2)c(OC)c1`, the activation is 88.6% (active).

Regarding `CCOC(=O)c1cc2c(=O)n3ccccc3nc2n(CC(C)C)c1=NC(=O)c1c(-c2c(F)cccc2Cl)noc1C`, the activation is -0.82%.

As for `Cc1ccc(C2Nc3cccc4cccc(c34)N2)cc1`, the activation was 24.8% (active).

`CC(C)c1cc(C(=O)N/N=C/C(Br)=C/c2ccccc2)n[nH]1`: the activation is -1.66%.

In the case of `COc1ccc(Cl)cc1NC(=O)CN(C)C(=O)CCCc1c[nH]c2ccccc12`, the activation was 16.9%.

Take `O=[N+]([O-])c1ccc(C=Nc2ccc(Cl)cc2Cl)s1`: the activation was -6.04%.

Turning to `O=C1N=C(N2CCCC2)S/C1=C\c1cccc(Br)c1`, the activation was 60.8% (active).

On to `N#CC1=C(SCc2ccc(C#N)cc2)N=C(N)C(c2nc(-c3ccccc3)cs2)C12CCCCC2` (stereo not drawn), for which the activation was 2.61%.

Take `O=C1[C@H]2[C@@H](c3ccc(F)cc3)N3C(=O)N(c4ccc(C(F)(F)F)cc4)C(=O)[C@@]3(Cc3ccccc3)[C@H]2C(=O)N1C1CCCCC1`: the activation is 26.3% (active).

Take `CCCCNC(=O)N(O)C1N(/N=C/c2ccccc2O)C(=S)SC1(C)C` (stereo not drawn): the activation is 26.7% (active).

For `Cn1c(=O)n(C)c2cc(S(=O)(=O)N3CCCc4ccccc43)ccc21`, the activation was 1.6%.

On to `C[C@@]12C(=O)N(c3cccc(Br)c3)C(=O)N1[C@H](c1ccc(Cl)cc1)[C@@H]1C(=O)N(C3CCCCC3)C(=O)[C@@H]12`, for which the activation was 0.25%.

On to `Cc1cc(C)n2nc(CNS(=O)(=O)c3c(F)c(F)c(F)c(F)c3F)nc2n1`, for which the activation was 21.4%.

With `CC1(Cc2cccc(C#N)c2)C(=O)Nc2ccc(-c3cccc(C(F)(F)F)c3)cc21` (stereo not drawn), the activation is 10.6%.

Consider `O=C(CN(c1cc(C(F)(F)F)ccc1Cl)S(=O)(=O)c1ccccc1)NCc1cccnc1`, for which the activation was 20.5%.

For `N#CCSc1nc2ccccc2c(=O)n1-c1ccccc1`, the activation is 16.1%.

Consider `CC(C)c1ccc(NS(=O)(=O)c2cn(C)c(=O)n(C)c2=O)cc1`, for which the activation was 13.1%.

As for `O=C(Nc1ccc2c(c1)OCCO2)c1cnccn1`, the activation is 87.7% (active).

Turning to `c1ccc(-c2cc(-c3ccccc3)[nH]n2)cc1`, the activation was 129% (active).

Take `CC(C)(C)c1ccc(C(=O)NCc2ccco2)cc1`: the activation was 102% (active).

In the case of `Nc1ccc(C(=O)Nc2ccccc2N)cc1`, the activation was 54.8% (active).

As for `COc1ccccc1N1CCN(C(=O)c2cc(-c3ccc(Br)cc3)on2)CC1`, the activation is -9.05%.

With `COC(=O)[C@@]1(C)[C@H]2C(=O)N(Cc3ccccc3)C(=O)[C@H]2[C@H]2CN=C(SCC3CC3)N21`, the activation is 29.2% (active).

On to `COc1ccccc1C1=Nc2cccc3cccc(c23)N1`, for which the activation is 15.9%.

For `CC1(C(=O)N/N=C/c2cc3c(cc2Br)OCO3)CC1(Br)Br` (stereo not drawn), the activation was 30.7% (active).

Consider `Cc1ccc(-c2c3c(=O)n(C)c(=O)n(C)c3cn2-n2cnnc2)cc1`, for which the activation was -0.74%.

Regarding `COc1ccc(C2Nc3ccccc3C(=O)N2c2ccc(Cl)cc2)cc1Cn1cc([N+](=O)[O-])cn1` (stereo not drawn), the activation was 92.3% (active).

With `CC(C)(C)C(=O)c1cnc(Nc2ccccc2)s1`, the activation was 126% (active).

As for `CC(Sc1nc2c([nH]c3ccccc32)c(=O)n1C)c1ccccc1` (stereo not drawn), the activation is 22.8% (active).

Regarding `COCCn1c(=NC(=O)c2ccccc2[N+](=O)[O-])sc2cc(S(C)(=O)=O)ccc21`, the activation is 51.5% (active).

`O=C(NCc1ccco1)c1ccc(Cn2c(=O)c3sccc3n(Cc3ccc(F)cc3)c2=O)cc1`: the activation was 24.6% (active).

In the case of `CCOc1ccc(N2C(=O)CC(N(CCc3ccc(OC)c(OC)c3)C(=S)Nc3ccccc3)C2=O)cc1` (stereo not drawn), the activation is -9.82%.

For the compound `CC(C)CCC(C)NC(=O)c1ccc2nccnc2c1` (stereo not drawn), the activation was 77% (active).

Take `Oc1ccccc1-c1cc(-c2ccc(Cl)cc2)n[nH]1`: the activation was 124% (active).

Regarding `CCN(C[C@H]1N[C@@](CC)(C(=O)OC)[C@H]2C(=O)N(Cc3ccccc3)C(=O)[C@@H]12)S(=O)(=O)c1ccc(C(F)(F)F)cc1`, the activation is 22.6% (active).

As for `O=C(CC1NCCc2ccccc21)Nc1cccc(Cl)c1` (stereo not drawn), the activation is 69% (active).

Consider `O=C(N/N=C/C=C/c1ccco1)c1cccs1`, for which the activation is 82.6% (active).

Regarding `CCOC(=O)c1cc2cc(C)ccc2[nH]1`, the activation is 74.2% (active).

On to `COc1cc(C#Cc2ccc3cc(CCCO)oc(=O)c3c2)cc(OC)c1`, for which the activation is 7.14%.

On to `O=c1[nH]cnc2c1c(-c1ccccc1)cn2-c1ccc(F)cc1`, for which the activation is 11.4%.

On to `COC(=O)c1ccc(CSc2nc3ccccc3c(=O)n2-c2cccc(OC)c2)o1`, for which the activation is 19.9%.

For the compound `CC1(C(=O)NCc2cccc3ccccc23)CCN1Cc1ccc(-c2ccccc2)o1` (stereo not drawn), the activation is 24.2% (active).

For the compound `Cc1ccc(-c2nc3ccccc3[nH]c2=O)cc1`, the activation was 101% (active).

Regarding `COc1cc(/C=N/Nc2nc3ccccc3s2)ccc1O`, the activation is 124% (active).

`O=C(Nc1nnc(S(=O)(=O)N2CCCCCC2)s1)c1cccc(Br)c1`: the activation was 31.3% (active).

In the case of `Cc1cc(OCc2cc(C(=O)NCc3cc(C(C)C)no3)no2)cc(C)c1Cl`, the activation is 110% (active).

Regarding `CCOc1ccc(Nc2oc(Cc3ccccc3)nc2C#N)cc1`, the activation was 58.9% (active).

Regarding `CCC(=O)NC(=Nc1nc2ccccc2s1)NC(=O)CC`, the activation was 129% (active).

Turning to `COc1ccc(NC(=O)CSc2nc(SC)ns2)c(OC)c1`, the activation is 119% (active).

Take `Cc1ccc(NC(=O)c2sc3nc(N)c(C#N)cc3c2N)cc1`: the activation is 61.2% (active).

Turning to `CN(C(=O)c1cc2c(=O)n3ccccc3nc2s1)C1CCCCC1`, the activation is 116% (active).
